This is a sample that favours compounds with a hit; in the whole collection about 0.96% have one here.
cytoskel mod: modifiers of cytoskeleton assembly | HUVEC TNFa F-actin phalloidin imaging, high content | inhibition, % at 2 µM | 91,000 compounds, 0.18% hits;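 active = inhibition above the batch mean plus 3 SD and confirmed as a hit by visual image inspection, cut at about 30% in these data, passing the limit was not always enough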
sEH inh: inhibitors of human soluble epoxide hydrolase. P34913. recombinant human sEH enzymatic activity assay. inhibition, % at 2 µM. 91,000 compounds, 0.34% hits; in the data active = inhibition above about 80%
Target sequence (P34913 whole entry, looked up): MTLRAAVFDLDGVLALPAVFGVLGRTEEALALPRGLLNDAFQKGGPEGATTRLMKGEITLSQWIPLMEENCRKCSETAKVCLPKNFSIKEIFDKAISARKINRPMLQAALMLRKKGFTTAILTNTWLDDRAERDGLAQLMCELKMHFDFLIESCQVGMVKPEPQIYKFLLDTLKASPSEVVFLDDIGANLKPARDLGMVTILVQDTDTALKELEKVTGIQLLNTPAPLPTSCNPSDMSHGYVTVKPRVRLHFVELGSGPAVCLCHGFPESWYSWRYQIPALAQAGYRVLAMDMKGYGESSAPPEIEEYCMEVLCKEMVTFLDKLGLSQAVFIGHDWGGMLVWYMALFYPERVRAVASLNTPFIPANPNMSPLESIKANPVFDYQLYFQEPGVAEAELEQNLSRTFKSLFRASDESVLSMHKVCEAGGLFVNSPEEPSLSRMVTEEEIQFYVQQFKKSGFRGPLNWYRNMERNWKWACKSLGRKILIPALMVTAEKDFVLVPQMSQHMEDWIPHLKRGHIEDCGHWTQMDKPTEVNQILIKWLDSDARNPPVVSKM
sEH activator: activators of human soluble epoxide hydrolase. P34913. purified human sEH enzymatic activity, activator screen. activation, % at 2 µM. 91,000 compounds, 0.04% hits; in the data active = activation above about 37%
E-sel TNF inh: blocks E-selectin expression induced by TNF alpha; HUVEC TNFa-induced E-selectin immunofluorescence, high content; inhibition, % at 2 µM; 120,000 compounds, 0.71% hits; AID 1246;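 active = inhibition above the batch mean plus 3 SD, and confirmed as a hit on visual image review, cut at about 43% in these data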;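 also: 0% = TNF-stimulated DMSO wells and 100% = unstimulated control wells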
Phagocytosis inh: blocks phagocytosis by macrophages; J774A.1 macrophage IgG-bead phagocytosis, imaging; inhibition, % at 5 µM; 110,000 compounds, 0.07% hits;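 active = inhibition above the mean of the plate negative controls plus 5 SD, cut at about 13% in these data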;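 also: phagocytic index as fraction of beads internalized from green versus red external bead signal; plate controls were DMSO negative control for no effect and cytochalasin-D positive control for full effect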
SDO1 yeast rescue: compounds rescuing growth of sdo1-depleted yeast, bone marrow failure model; S. cerevisiae sdo1-depleted JHY4D growth rescue, OD600 30 h; hits give high values; pdr5 snq2 efflux-pump mutant strain; z-score at 10 µM; 140,000 compounds, 0.21% hits; AID 817;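 active = z-score above 3 at both the 24 hr and the 30 hr optical density reads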;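 also: z-score against mean and SD of all compound wells on the same plate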
* hit, by the source's call; . = no result given.

SMILES	cytoskel mod	sEH inh	sEH activator	E-sel TNF inh	Phagocytosis inh	SDO1 yeast rescue
CC1CCCC(NC(=O)Nc2cccs2)C1C (stereo unspecified)	-19	80*	-81	-2	.	-0.85
CN(C)S(=O)(=O)c1ccc(S(=O)(=O)NC2CCOC(C)(C)C2)cc1 (stereo unspecified)	-10	8	-5	-4	.	0.68
COc1ccc(NC(=O)CC2C(=O)N(c3ccc(F)cc3)C(=S)N2NC(=O)c2ccc(Cl)cc2)cc1 (stereo unspecified)	.	.	.	.	-3	-0.26
CCCCN(CCCC)CP(=O)(c1ccccc1)c1ccccc1	14	-2	0	-4	-1	-1.7
C/C(=N\NC(=O)CC1N=C(Cc2ccccc2)NNC1=O)c1ccc(C)cc1 (stereo unspecified)	-17	15	-12	100*	.	-0.59
COc1ccc(C2CC(c3ccccc3)=NN2C(=O)COC(=O)c2nc3nc(C)cc(C)n3n2)cc1 (stereo unspecified)	.	.	.	-10	.	.
CCC(=O)c1ccc(N2CCCCCC2)c(F)c1	-8	.	.	-6	-1	-0.16
Cc1c(Cl)cccc1NC(=O)CNC(=O)c1ccccc1F	.	.	.	.	-9	0.07
O=C(c1cnn2c1NC(c1ccc(Br)cc1)CC2C(F)(F)F)N1CCN(C23CC4CC(CC(C4)C2)C3)CC1 (stereo unspecified)	-3	9	-4	-13	.	-2.3
NS(=O)(=O)c1ccc(CNC(=O)/C=C/c2c(Cl)cccc2Cl)cc1	23	92*	-92	3	.	-0.83
Nn1c(SCC(=O)Nc2ccc3c(c2)OCCO3)nnc1C(F)(F)F	34*	.	.	.	-3	-0.36
CCN(/N=C/c1ccc(Cl)cc1)c1cc(=O)n(C)c(=O)[nH]1	.	.	.	62*	-7	-0.13
CC(C)NC(=O)NC(=O)COC(=O)c1ccc(F)cc1F	.	.	.	3	-13	0.84
COC(=O)C1=NN(c2cccc(C)c2)C2C(=O)N(c3ccccc3OC)C(=O)C12 (stereo unspecified)	.	.	.	73*	-10	0.22
O=C(c1ccc(S(=O)(=O)N2CCC(c3nc4ccccc4[nH]3)CC2)cc1)N1CCOCC1	.	.	.	-34	-1	0.41
Cn1nnnc1SCc1nnc(-c2ccc(Cl)cc2)o1	14	.	.	63*	0	1.7
CC(=O)c1c(C(C)=O)c(C)n(NC(=O)c2ccccc2O)c1C	76*	5	-3	2	-1	0.93
O=C(Nc1cc(C(F)(F)F)ccc1N1CCOCC1)c1ccccc1	6	4	-3	20	-1	-0.87
Cc1cc(C)nc(N/C(=N\S(=O)(=O)Cc2ccccc2)Nc2ccc(F)c(Cl)c2)n1	.	.	.	-10	-10	-0.7
CC(C)(C)NC(=O)NC(=O)CSc1ncn[nH]1	.	.	.	100*	.	.
CC(C)Cn1cnc2c1c(=O)n(CC(=O)Nc1ccc3c(c1)OCO3)c(=O)n2Cc1ccccc1	-15	-7	6	71*	.	-0.35
C=CCNC(=S)NNC(=O)c1ccc(Br)cc1	.	.	.	63*	-9	0.54
CC1=NC(=O)C(N=Nc2cccc3ccccc23)N1c1ccccc1 (stereo unspecified)	-2	3	0	-19	.	.
COc1cc(/C=C/C(=O)N2CCN(CC(O)COc3ccccc3)CC2)cc(OC)c1OC (stereo unspecified)	33	-4	7	66*	.	0.21
COc1cc(/C=C2\SC(=S)N(CC(=O)Nc3ccc(O)cc3)C2=O)cc(OC)c1OC	.	.	.	74*	.	.
SMILES	cytoskel mod	sEH inh	sEH activator	E-sel TNF inh	Phagocytosis inh	SDO1 yeast rescue
S=C(Nc1ccc(Cl)cc1)NC1CC2CCCC(C1)N2C1CC1 (stereo unspecified)	-37	-3	4	-19	0	-0.18
CCOC(=O)C1C(=O)CC(C)(O)C(C(=O)OCC)C1c1ccccc1 (stereo unspecified)	19	0	6	59*	.	0.52
Cn1c(CCNC(=O)c2ccc(Cl)c(Cl)c2)nnc1SCc1ccc(Cl)c(Cl)c1	-17	2	-2	100*	-1	-1.5
COc1ccc(OCC(=O)N/N=C(/C)Cc2ccccc2)cc1	.	.	.	.	0	-0.37
Cc1ccc(CS(=O)(=O)CCC(=O)NCCN2CCCC2)cc1	-1	2	-3	6	.	-0.18
CC(C)Cc1nnc(NS(C)(=O)=O)s1	16	7	-6	52*	0	0.36
COc1ccc(NC(=O)CSc2nc(C)c3c(c2C#N)CCCC3)cc1	-7	17	-14	10	-1	-0.31
N#CCc1ccc(NS(=O)(=O)c2cccs2)cc1	.	.	.	64*	0	-0.97
C=CCNC(=O)/C=C/c1cccs1	.	.	.	94*	.	.
CCc1ccc(N(CC(=O)Nc2ccc(OC)cc2OC)S(C)(=O)=O)cc1	.	.	.	.	-1	-0.52
COc1ccc(NC(=O)CNS(=O)(=O)c2cccc3nonc23)c(OC)c1	.	.	.	-19	-1	0.24
CCCc1c(O)c2ccccc2[nH]c1=O	1	9	-8	52*	2	1.4
CC/C(=N\O)c1ccc(O)c(OC)c1	.	.	.	-21	1	0.66
O=C(Cc1cccs1)Nc1nc(-c2ccccc2)cs1	9	10	-11	.	-1	-1
O=C(CSc1nnc(CNc2ccc(F)cc2)o1)N1CCCc2ccccc21	.	.	.	63*	2	1.7
CC(NC(=O)COc1cccc(Br)c1)C(=O)O (stereo unspecified)	43	-13	11	77*	-1	-0.18
CCN(CC)CCNC(=O)c1ccc2c(=O)n(CCc3ccccc3)c(=O)[nH]c2c1	-10	.	.	44	-1	-1.4
CC1CCN(c2nc(Cl)nc(Nc3ccc([N+](=O)[O-])cc3)n2)CC1	.	.	.	4	-2	-1.5
O=C(Nc1cccc2ccccc12)c1ccc(OC(=S)N2CCOCC2)cc1	34	88*	-88	-42	-2	-1.1
Cc1ccc(/C=N/NC(=O)CSCc2ccc(Cl)cc2)cc1	10	50	-50	-59	-1	-1.4
CCOc1ccc(Nc2cc(C)nc(N3CCOCC3)n2)cc1	-7	-2	2	-1	-1	-0.13
OC(COCC1COc2ccccc2O1)CN1CCN(c2ccccc2F)CC1 (stereo unspecified)	-12	-48	47*	-16	-2	-0.16
Cc1c(C(=O)Nc2ccncc2)oc2ccccc12	3	-14	15	31	0	-1.5
O=C(O)CSC1c2ccccc2C(=O)N1Cc1ccccc1 (stereo unspecified)	29	9	-10	69*	0	-1
CC(C)NC(=O)CSCc1ccccc1Cl	9	-6	6	-3	-1	0.63
SMILES	cytoskel mod	sEH inh	sEH activator	E-sel TNF inh	Phagocytosis inh	SDO1 yeast rescue
Cc1cc(-n2nc(C)cc2C)nc(NS(=O)(=O)c2ccccc2)n1	.	.	.	58*	-1	-0.31
Cc1nonc1NC(=O)CSc1nc(C2CCCCC2)nc2ccccc12	83*	7	-8	8	-1	-1.7
COc1ccccc1-n1c(C)c2c(OC)cccc(=O)c2c1C	.	.	.	.	-2	-0.74
CC(=O)c1c(C(C)=O)c(C)n(NC(=O)c2cccnc2)c1C	-3	7	-8	.	0	0.5
O=C(NCc1ccc2c(c1)OCO2)c1cc2ncc(Br)cn2n1	18	.	.	6	10	-0.11
C[C@@H](C(=O)Nc1ccc2ccccc2c1)[C@H]1C[C@]1(C)[C@H](NC(=O)c1cccnc1)c1ccccc1	.	.	.	.	.	7.2*
O=C(NCC1CC1)C1CCCN(S(=O)(=O)c2ccc(-n3cnnn3)cc2)C1 (stereo unspecified)	37	-4	6	62*	0	0.29
CCOC(=O)c1c(C)c(C(=O)O)n(C)c1C	76*	8	-10	.	0	0.7
Cn1c(=O)c2[nH]c(CN3CCN(Cc4ccccc4)CC3)nc2n(C)c1=O	-4	-6	8	6	0	0.05
C=C(C)C(=O)OC1(C(F)(F)F)Oc2cc(C)ccc2NC1=O (stereo unspecified)	-2	-41	41*	-10	-3	-1.1
CC(C)C(C(=O)O)N1CCS(=O)(=O)CC1 (stereo unspecified)	.	.	.	80*	.	.

Source: PubChem BioAssay
